# In PubChem BioAssay (EPA / NIEHS):
# Records with an inconclusive call do not appear. Calls of active or inactive are those of the source. The calls were made as follows: active = hit-call score of the fitted dose curve at least 0.9, where 1 is the maximum; inconclusive = response in the unintended direction; inactive = score below 0.9.
# Target: human Peroxisome Proliferator-activated Receptor alpha (PPARa), PPARA (gene 5465) (UniProt Q07869)
# Assay: ATG_PPARa_TRANS: Attagene TRANS-FACTORIAL HepG2 Assay for human Peroxisome Proliferator-activated Receptor alpha (PPARa) (AID 2283001);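 as to AC50: potency for gain of reporter signal over DMSO so agonist or activator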
# Procedure, shortened: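 Reporter transcripts from GAL4-UAS units in transfected HepG2 were quantified 24 h after dosing. Detection used reverse transcription, PCR, fluorescent primer extension and capillary electrophoresis, with DMSO as baseline.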
# Chain of human Peroxisome Proliferator-activated Receptor alpha (PPARa), PPARA (gene 5465) (Q07869 whole entry, looked up): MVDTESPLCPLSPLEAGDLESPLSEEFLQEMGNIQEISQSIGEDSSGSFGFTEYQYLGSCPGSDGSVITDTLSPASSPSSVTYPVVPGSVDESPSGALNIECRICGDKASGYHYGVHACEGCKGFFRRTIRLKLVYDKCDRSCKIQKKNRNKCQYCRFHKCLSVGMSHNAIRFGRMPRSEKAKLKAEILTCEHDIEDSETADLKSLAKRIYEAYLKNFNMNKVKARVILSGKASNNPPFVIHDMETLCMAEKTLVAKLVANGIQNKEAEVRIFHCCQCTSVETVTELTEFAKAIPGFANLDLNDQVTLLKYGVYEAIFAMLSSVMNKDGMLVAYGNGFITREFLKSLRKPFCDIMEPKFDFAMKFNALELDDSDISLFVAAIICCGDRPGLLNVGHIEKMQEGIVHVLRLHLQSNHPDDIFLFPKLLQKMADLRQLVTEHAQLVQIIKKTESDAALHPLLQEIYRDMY
Compound,outcome,AC50
Cc1ncc([N+](=O)[O-])n1CCO,inactive,–
Nc1ccc(N)c2c1C(=O)c1ccccc1C2=O,inactive,–
COS(=O)(=O)O,inactive,–
COC(C)(C)CC(C)=O,inactive,–
IC(I)I,inactive,–
O=C1OC(=O)c2c(Cl)c(Cl)c(Cl)c(Cl)c21,inactive,–
O=CN1CCOCC1,inactive,–
COc1ccc(OC)c(N=Nc2c(O)ccc3ccccc23)c1,inactive,–
CCCCCCCCCCCCCC(=O)OCC(O)CO (centres undefined),inactive,–
CCCCCC(C=O)=Cc1ccccc1,–,27.5 µM (active)
NC(=S)NNC(N)=S,inactive,–
CN(C)c1ccncc1,inactive,–
O=C(O)c1ccc(O)cc1,inactive,–
C[C@H]1O[C@@H](O[C@H]2[C@@H](O)C[C@H](O[C@H]3[C@@H](O)C[C@H](O[C@H]4CC[C@@]5(C)[C@H](CC[C@@H]6[C@@H]5C[C@@H](O)[C@]5(C)[C@@H](C7=CC(=O)OC7)CC[C@]65O)C4)O[C@@H]3C)O[C@@H]2C)C[C@H](O)[C@@H]1O,inactive,–
CCCCC(CC)COC(C)=O (centres undefined),inactive,–
N#Cc1cscn1,inactive,–
CCCCCCC(O)CCCCCCCCCCC(=O)O (centres undefined),–,5.01 µM (active)
c1ccc(CCc2ccccc2)cc1,inactive,–
CCCCN(CCCC)C(=O)N(CCCC)CCCC,inactive,–

Compound,outcome,AC50
CCC(C)c1cc([N+](=O)[O-])cc([N+](=O)[O-])c1OC(=O)OC(C)C (centres undefined),inactive,–
COc1cc(Cl)c(OC)cc1N,inactive,–
CCc1cc(Cc2cc(CC)cc(C(C)(C)C)c2O)c(O)c(C(C)(C)C)c1,–,51.9 µM (active)
COc1ccc(COC(C)=O)cc1,inactive,–
C[Si]1(C)O[Si](C)(C)O[Si](C)(C)O1,inactive,–
C/C=C(\C)C(=O)OCCc1ccccc1,inactive,–
C=C(C)C(=O)OCCOCCOCCOCCOC(=O)C(=C)C,inactive,–
O=C1OC2(c3ccccc31)c1ccc(O)c(Br)c1Oc1c2ccc(O)c1Br,inactive,–
OCc1ccc(Cl)cc1Cl,inactive,–
Nc1ccc2cc(S(=O)(=O)O)cc(O)c2c1N=Nc1ccccc1C(F)(F)F,inactive,–
C=Cc1ccncc1,inactive,–
COC(C)(C)CCO,inactive,–
CCCCCCCC(=O)OCC(O)CO (centres undefined),inactive,–
CCCCCCCC/C=C\CCCCCCCC(=O)OCC,–,45.1 µM (active)
NCCNc1cccc2ccccc12,–,150 µM (active)
CCCCCCCCCCCCS(=O)(=O)Cl,inactive,–
c1ccc(Oc2ccccc2)cc1,inactive,–
Cc1ccc(S(=O)(=O)Oc2ccc(N=Nc3ccc(-c4ccc(N=Nc5c(O)ccc6cc(S(=O)(=O)O)cc(S(=O)(=O)O)c56)c(C)c4)cc3C)cc2)cc1,inactive,–
CN(C)C(=S)SC(=S)N(C)C,inactive,–

# Target: human Peroxisome Proliferator-activated Receptor delta (PPARd), PPARD (gene 5467) (UniProt Q03181)
# Sequence (Q03181 whole entry, looked up): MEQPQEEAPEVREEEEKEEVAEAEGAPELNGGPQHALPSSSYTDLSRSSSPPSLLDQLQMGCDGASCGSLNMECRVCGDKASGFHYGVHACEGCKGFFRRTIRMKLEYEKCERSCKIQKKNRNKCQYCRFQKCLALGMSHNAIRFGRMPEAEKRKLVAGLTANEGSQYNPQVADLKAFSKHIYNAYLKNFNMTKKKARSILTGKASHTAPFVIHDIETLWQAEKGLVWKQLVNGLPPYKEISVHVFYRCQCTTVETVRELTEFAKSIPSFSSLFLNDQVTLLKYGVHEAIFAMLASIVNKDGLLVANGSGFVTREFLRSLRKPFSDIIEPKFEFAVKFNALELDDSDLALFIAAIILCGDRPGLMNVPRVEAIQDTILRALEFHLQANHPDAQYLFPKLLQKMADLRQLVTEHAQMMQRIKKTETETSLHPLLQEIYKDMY
# Assay: ATG_PPARd_TRANS: Attagene TRANS-FACTORIAL HepG2 Assay for human Peroxisome Proliferator-activated Receptor delta (PPARd) (AID 2283002)
# Procedure, shortened: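 Transient HepG2 transfection (multiple GAL4-UAS RTUs, chimeric receptor-Gal4); 24 h dosing; total RNA → oligo(dT) RT → PCR → 6-FAM primer extension → HpaI cut → CE. Positive direction vs DMSO.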
Compound,outcome,AC50
Cc1ncc([N+](=O)[O-])n1CCO,inactive,–
Nc1ccc(N)c2c1C(=O)c1ccccc1C2=O,inactive,–
COC(C)(C)CC(C)=O,inactive,–
IC(I)I,inactive,–
O=C1OC(=O)c2c(Cl)c(Cl)c(Cl)c(Cl)c21,inactive,–
O=CN1CCOCC1,inactive,–
COc1ccc(OC)c(N=Nc2c(O)ccc3ccccc23)c1,inactive,–
CCCCCCCCCCCCCC(=O)OCC(O)CO (centres undefined),inactive,–
CCCCCC(C=O)=Cc1ccccc1,inactive,–
NC(=S)NNC(N)=S,inactive,–
CN(C)c1ccncc1,inactive,–
O=C(O)c1ccc(O)cc1,inactive,–
C[C@H]1O[C@@H](O[C@H]2[C@@H](O)C[C@H](O[C@H]3[C@@H](O)C[C@H](O[C@H]4CC[C@@]5(C)[C@H](CC[C@@H]6[C@@H]5C[C@@H](O)[C@]5(C)[C@@H](C7=CC(=O)OC7)CC[C@]65O)C4)O[C@@H]3C)O[C@@H]2C)C[C@H](O)[C@@H]1O,inactive,–
CCCCC(CC)COC(C)=O (centres undefined),inactive,–
CCCCCCC(O)CCCCCCCCCCC(=O)O (centres undefined),–,12.1 µM (active)
c1ccc(CCc2ccccc2)cc1,inactive,–
CCCCN(CCCC)C(=O)N(CCCC)CCCC,inactive,–
CCC(C)c1cc([N+](=O)[O-])cc([N+](=O)[O-])c1OC(=O)OC(C)C (centres undefined),inactive,–

Compound,outcome,AC50
COc1cc(Cl)c(OC)cc1N,inactive,–
CCc1cc(Cc2cc(CC)cc(C(C)(C)C)c2O)c(O)c(C(C)(C)C)c1,inactive,–
COc1ccc(COC(C)=O)cc1,inactive,–
C[Si]1(C)O[Si](C)(C)O[Si](C)(C)O1,inactive,–
C/C=C(\C)C(=O)OCCc1ccccc1,inactive,–
C=C(C)C(=O)OCCOCCOCCOCCOC(=O)C(=C)C,inactive,–
O=C1OC2(c3ccccc31)c1ccc(O)c(Br)c1Oc1c2ccc(O)c1Br,inactive,–
OCc1ccc(Cl)cc1Cl,inactive,–
Nc1ccc2cc(S(=O)(=O)O)cc(O)c2c1N=Nc1ccccc1C(F)(F)F,inactive,–
C=Cc1ccncc1,–,25.6 µM (active)
COC(C)(C)CCO,inactive,–
CCCCCCCC(=O)OCC(O)CO (centres undefined),inactive,–
CCCCCCCC/C=C\CCCCCCCC(=O)OCC,inactive,–
NCCNc1cccc2ccccc12,inactive,–
CCCCCCCCCCCCS(=O)(=O)Cl,inactive,–
c1ccc(Oc2ccccc2)cc1,inactive,–
Cc1ccc(S(=O)(=O)Oc2ccc(N=Nc3ccc(-c4ccc(N=Nc5c(O)ccc6cc(S(=O)(=O)O)cc(S(=O)(=O)O)c56)c(C)c4)cc3C)cc2)cc1,inactive,–
CN(C)C(=S)SC(=S)N(C)C,inactive,–
